Source: PubChem BioAssay (NCI)
About 83,000 compounds went through this panel and 20% of them were active in at least one assay; those are over-represented in the sample as a whole.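 Results are percent growth after 48 hours of single-concentration exposure. 100 means growth as in untreated cells, lower positive values show inhibition; negative values down to -100 show cell death.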 Active and inactive are the calls of the source.

Test system: NCI-H23 lung
Experiment: NCI-60 one-dose screen, 48 h (100 = growth as untreated, 0 = no growth, -100 = all killed)
Conditions: 10 µM unless noted
Description: Growth inhibition of the NCI-H23 human Non-Small Cell Lung tumor cell line is measured as a screen for anti-cancer activity. Cells are grown in 96 well plates and exposed to the test compound for 48 hours. Compounds are tested at a single concentration, which is 10^-5 M for most compounds. The reported endpoint is percent growth (GI% or GIPRCNT), where numbers from 0 - 100% represent growth inhibition, and numbers from -100% - 0 represent cell death. For example, a value of 40 represents 60% growth inhibition. A value of 0 means no net growth occurred over the course of the experiment. A value of -40 indicates 40% of cells at the beginning of the experiment died by the end of the experiment. A value of -100 means all cells are dead at the end of the experiment.
NCI-60 Human Tumor Cell Lines Screen was performed using the standard one-dose NCI protocol, which is described in more detail at https://dtp.cancer.gov/discovery_development/nci-60/default.htm.
Compounds with GIPRCNT values below 10 were considered active. Activity score was based on GIPRCNT using the following formula: […]
Score is 0 for GIPRCNT values of 100 or above, 50 for GIPRCNT values of 0, and 100 for GIPRCNT values of -100.

| SMILES | growth |
| --- | --- |
| O=C(CCCC(=O)Nc1ccc(-n2nnc3cc(Cl)c(Cl)cc32)cc1)Nc1ccc(-n2nnc3cc(Cl)c(Cl)cc32)cc1 | 40.2% (inactive) |
| c1ccc(-c2n(Cc3ccc4ccccc4n3)cc[n+]2Cc2ccc3ccccc3c2)cc1 | 2.93% (active) |
| COc1ccc(-c2cc(-c3nnc(SCC(=O)Nc4ccc(/C(C)=N\O)cc4)n3-c3ccccc3)c3cc(OC)ccc3n2)cc1 | 86.4% (inactive) |
| C=C1C(=O)O[C@H]2[C@H]1CC/C(COC(=O)CCCCCCCCC(=O)OC/C1=C/CC[C@@]3(C)O[C@H]3[C@H]3OC(=O)C(=C)[C@@H]3CC1)=C\CC[C@@]1(C)O[C@@H]21 | -37.5% (active) |
| Cc1nccc2c3ccc(OCc4cn(-c5ccc(Br)cc5)nn4)cc3n(CC(C)C)c12 | 40.1% (inactive) |
| C=C1C(=O)O[C@H]2[C@H]1CC/C(C=Nc1c(N)cc(F)cc1Br)=C\CC[C@@]1(C)O[C@@H]21 | 93.1% (inactive) |
| O=S(=O)(O)c1ccc(N=NSc2ccc3ccccc3c2)cc1 | 93.4% (inactive) |
| CC(=O)Nc1nc2c(c(N)c1C#N)C(c1cccc(Cl)c1)C1=C(CCCC1=O)N2c1sc2c(c1C#N)CCCC2 (stereo not given) | 67% (inactive) |
| CCCCOc1nc2ccc(C)cc2cc1/C=C/C(=O)/C=C/c1ccc2c(c1)OCO2 | 82.4% (inactive) |
| N#Cc1ccc(C2C3=C(CCCC3=O)OC3=C2C(=O)c2ccccc2C3=O)cc1 (stereo not given) | 44.9% (inactive) |
| CN1CC=C(c2cc(NC(=O)Nc3ccc(Oc4ccnc(NC(=O)C5CC5)c4)c(F)c3)cc(C(F)(F)F)c2)CC1 | -14.8% (active) |
| C/C(=N/Nc1nc2ccccc2n1C)c1ccccn1 | 6.57% (active) |
| COCCOCCOCc1n(Cc2ccc3ccccc3c2)c2ccccc2[n+]1Cc1ccc2ccccc2c1 | 5.56% (active) |
| CN(C)C1=NCCN1 | 99.3% (inactive) |
| O=C(C[n+]1cccc2cc(Cl)ccc21)c1ccc2c(c1)CCCC2 | 8.05% (active) |
| CC(=O)c1ccc(NC(=O)CSc2nnc(-c3cc(-c4ccc(C)cc4)nc4ccccc34)o2)cc1 | 27.6% (inactive) |
| O=C(O)c1ccc(-n2cc(/C=N/Nc3ccc(Cl)cc3Cl)c(-c3ccccc3)n2)cc1 | 84.5% (inactive) |
| C=C1C(=O)O[C@H]2[C@H]1CC/C(COC(=O)NCc1nc3ccccc3[nH]1)=C\CC[C@@]1(C)O[C@@H]21 | 87.2% (inactive) |
| CC1CCN(CCCCCOc2ccc3oc4ccccc4c(=O)c3c2)CC1 | 75.6% (inactive) |
| N#C/C(=C/c1ccc(O)c([N+](=O)[O-])c1)c1nc(-c2ccc([N+](=O)[O-])cc2)cs1 | 13.6% (inactive) |

| SMILES | growth |
| --- | --- |
| O=c1[nH]nc(-c2ccc(Br)cc2)c2sc(NC(=S)Nc3ccc(Cl)cc3)nc12 | 84.1% (inactive) |
| C=C1C(=O)O[C@H]2[C@H]1CC/C(COC(=O)Nc1nc3ccccc3[nH]1)=C\CC[C@@]1(C)O[C@@H]21 | 70.9% (inactive) |
| C[C@H](Oc1cc(-c2cnn(C3CCNCC3)c2)cnc1N)c1c(Cl)ccc(F)c1Cl | 71.6% (inactive) |
| CCOC(=O)c1c(C)nc2c(c1N)/C(=C/c1ccccn1)C(=O)N2Cc1ccccc1 | 23.6% (inactive) |
| NC(=O)CN1C(=O)c2ccccc2C1=O | 98.8% (inactive) |
| COc1ccc(C(=O)c2cc(OC)c(C)c(OC)c2)cc1OC(=O)CCl | 27.4% (inactive) |
| CCOC(=O)c1c(C(F)(F)F)n([O-])c2ccc(Cl)cc2[n+]1=O | 14.8% (inactive) |
| CCSc1nc(Cl)c(C#N)c(-c2ccc(F)cc2)n1 | 95.6% (inactive) |
| CCCCCOC(=O)c1ccccc1O | 112% (inactive) |
| OCCNc1nc(NCCO)nc(Nc2ccc(C3=NN(c4cc(Cl)cc(Cl)c4)C(c4ccc(C(F)(F)F)cc4)C3)cc2)n1 (stereo not given) | 56.6% (inactive) |
| COc1cc(/C=C/C(=O)c2ccc(NC(=O)CSc3nnc(-c4cc(OC)c(OC)c(OC)c4)n3-c3ccccc3)cc2)cc(OC)c1OC | -3.58% (active) |
| O=C1NC(c2ccc(F)cc2)N=C2C(c3ccccc3)=NOC12 (stereo not given) | 107% (inactive) |
| CNC(=O)c1cc(Oc2ccc3c(c2)sc2nc(-c4ccc(NC(C)=O)cc4)cn23)ccn1 | 60.1% (inactive) |
| C=CCn1c(SCC(=O)Nc2ccc(C(=O)/C=C/c3ccc(Cl)cc3)cc2)nnc1-c1cc(OC)c(OC)c(OC)c1 | 92.9% (inactive) |
| CSc1nc(-c2cccs2)c2c(N)[nH]nc2n1 | 93.1% (inactive) |
| CC(C)(C)CC(C)(C)Cc1ccc(OCCOCC[N+](C)(C)Cc2ccccc2)cc1 | 20.7% (inactive) |
| COc1cc(C2CC(c3ccc(Nc4nc(NCCO)nc(NCCO)n4)cc3)=NN2c2cc(Cl)cc(Cl)c2)cc(OC)c1OC (stereo not given) | 4.73% (active) |
| COC(=O)c1ccc2c(c1)n(Cc1ccc3ccccc3c1)c[n+]2Cc1ccc2ccccc2c1 | 34.6% (inactive) |
| CCOC(=O)c1c(C)nc2c(c1N)CC(=O)N2CCc1ccccc1 | 53.2% (inactive) |
| COc1ccc2nc(-c3ccc(OC)c(OC)c3)cc(-c3nnc(SCC(=O)Nc4ccc(/C(C)=N\O)cc4)n3-c3ccccc3)c2c1 | 91.5% (inactive) |
